Measured values: the supplement of paper PMC13380429
Values without a mark were called inactive.

Tested on: Vero E6 infected with SARS-CoV-2
Test: inhibition of SARS-CoV-2 cytopathic effect; higher = more antiviral protection, active = above 15
Conditions: 48 h

Row | SMILES | inhibition of SARS-CoV-2 cytopathic effect (1 nM) [%] | inhibition of SARS-CoV-2 cytopathic effect (8.33 nM) [%] | inhibition of SARS-CoV-2 cytopathic effect (100 nM) [%] | inhibition of SARS-CoV-2 cytopathic effect (833.33 nM) [%] | inhibition of SARS-CoV-2 cytopathic effect (10000 nM)
1 | CCc1ccc(C(=O)C(C)CN2CCCCC2)cc1 (stereo not given) [eperisone] | 0.14 | 2.24 | 3.36 | 4.7 | 2.77%
2 | NS(=O)(=O)c1cc2c(cc1Cl)NC(C(Cl)Cl)NS2(=O)=O (stereo not given) [trichlormethiazide] | -3.15 | -5.19 | -10.5 | -3.29 | -8.52%
3 | COc1ccc2cc(-c3nc(-c4ccc([S+](C)[O-])cc4)[nH]c3-c3ccncc3)ccc2c1 (stereo not given) [tie2-kinase-inhibitor] | 5.39 | 5.15 | 0.64 | 1.97 | 9.27%
4 | CCn1cc(C(=O)O)c(=O)c2cc(F)c(N3CCNC(C)C3)c(F)c21 (stereo not given) [lomefloxacin] | 0.57 | -0.12 | -1.13 | 0.73 | -1.41%
5 | O=C(Cc1ccccc1)Nc1nc2ccc(Cl)cc2c2nc(-c3ccco3)nn12 | 3.65 | 4.32 | 3.84 | 2.42 | 4.22%
6 | CCOC(=O)c1ccc(N)cc1 [benzocaine] | -3.23 | -2.13 | -1.89 | -4.68 | -1.78%
7 | CC(C)(C)NC[C@H](O)COc1nsnc1N1CCOCC1 [timolol] | -1.77 | 0.61 | -1.85 | 3.77 | 0.96%
8 | C[C@@H]1O[C@@H](OC[C@H]2O[C@@H](Oc3c(-c4ccc(O)c(O)c4)oc4cc(O)cc(O)c4c3=O)[C@H](O)[C@@H](O)[C@@H]2O)[C@H](O)[C@H](O)[C@H]1O [rutin] | 1.54 | 1.59 | 5.75 | 0.96 | -5.92%
9 | O=C(O)c1ccc(/C=C2\SC(=S)N(c3cccc(C(F)(F)F)c3)C2=O)cc1 | -0.08 | -0.83 | -2.17 | -1.38 | -0.46%
10 | O=C(Nc1ccccc1)N1CCC(Cc2cnc3ccccc3c2)CC1 | -0.99 | -0.47 | 0.72 | -0.2 | -1.47%
11 | NC(=O)N1CCC(CC(=O)N2CCC([C@H]3c4ncc(Br)cc4CCc4cc(Cl)cc(Br)c43)CC2)CC1 [lonafarnib] | -0.44 | 0.33 | 1.55 | 11.2 | 12.3%
12 | Cc1c(S(=O)(=O)O)oc2c1C(=O)C(=O)c1c-2ccc2c1CCCC2(C)C [sodium-tanshinone-II-A-sulfonate] | -6.63 | -8.06 | -4.77 | -7.14 | -10.1%
13 | CN(C)C[C@H](O)Cn1c2ccc(Br)cc2c2cc(Br)ccc21 (racemic) [wiskostatin] | -2.04 | -1.61 | 0.88 | -1.26 | 57.3% (active)
14 | O=C(O)c1cc(-c2ccccc2)nc2ccccc12 [cinchophen] | -0.85 | -0.04 | -2.56 | 0.2 | 2.97%
15 | COc1ccc(C(=O)c2ccccc2O)c(O)c1 [dioxybenzone] | 1.95 | -0.38 | -1.57 | -0.76 | 2.94%
16 | O/N=C/c1cc[n+](COC[n+]2ccc(/C=N/O)cc2)cc1 [obidoxime] | 1.54 | -0.64 | -1.56 | -1.59 | -2.39%
17 | Nc1c2c(nc3c1CCC3)CCCC2 [ipidacrine] | 1.46 | 1.94 | 1.19 | 0.32 | 3.14%
18 | N#Cc1ccccc1-c1cc(-c2ccccn2)cn(-c2ccccc2)c1=O [Perampanel] | 2.02 | 0.93 | 4.1 | -0.14 | -5.2%
19 | OCCOCCN1CCN(C(c2ccccc2)c2ccc(Cl)cc2)CC1 (stereo not given) [hydroxyzine] | 1.41 | 0.93 | 1.56 | -1.88 | -4.3%

Row | SMILES | inhibition of SARS-CoV-2 cytopathic effect (1 nM) [%] | inhibition of SARS-CoV-2 cytopathic effect (8.33 nM) [%] | inhibition of SARS-CoV-2 cytopathic effect (100 nM) [%] | inhibition of SARS-CoV-2 cytopathic effect (833.33 nM) [%] | inhibition of SARS-CoV-2 cytopathic effect (10000 nM)
20 | CCOc1nc2cccc(C(=O)OC(C)OC(=O)OC3CCCCC3)c2n1Cc1ccc(-c2ccccc2-c2nn[nH]n2)cc1 (stereo not given) [candesartan-cilexetil] | -0.98 | -0.29 | -1.43 | -3.03 | -2.32%
21 | N#Cc1c(O)c2c(-c3ccc(-c4ccccc4O)cc3)csc2[nH]c1=O | -1.57 | -3.91 | -1.86 | 0.75 | 3.92%
22 | COc1cc([C@@H]2c3cc4c(cc3[C@@H](O[C@@H]3O[C@@H]5CO[C@@H](C)O[C@H]5[C@H](O)[C@H]3O)[C@H]3COC(=O)[C@H]23)OCO4)cc(OC)c1OP(=O)(O)O [etoposide-phosphate] | -3.4 | -1.24 | -0.75 | -0.98 | 1.67%
23 | Cc1nc(Nc2ncc(C(=O)Nc3c(C)cccc3Cl)s2)cc(N2CCN(CCO)CC2)n1 [dasatinib] | 1.14 | -1.86 | -4.77 | -12.6 | -11.6%
24 | CC(C)(Oc1ccc(C(=O)c2ccc(Cl)cc2)cc1)C(=O)O [fenofibric-acid] | 0.66 | -0.84 | 0.44 | 1.29 | -0.37%
25 | C[C@@H]1[C@H](O)[C@@H](C)/C=C/C=C/C=C/C=C/C=C/C=C/C=C/[C@H](O[C@@H]2O[C@H](C)[C@@H](O)[C@H](N)[C@@H]2O)C[C@@H]2O[C@](O)(C[C@@H](O)C[C@@H](O)[C@H](O)CC[C@@H](O)C[C@@H](O)CC(=O)O[C@H]1C)C[C@H](O)[C@H]2C(=O)O [amphotericin-b] | -1.34 | 0.44 | -1.99 | -0.45 | 3.31%
26 | COc1cc2c(NC3CCN(C4CCCCC4)CC3)nc(N3CCCN(C(C)C)CC3)nc2cc1OCCCN1CCCCC1 | -0.42 | 1.56 | 0.26 | -2.24 | 15%
27 | CN(C)c1ccc2c(c1)Sc1cc(N(C)C)ccc1N2 [leucomethylene-blue] | 2.22 | 0.11 | 0.26 | 0.69 | -7.13%
28 | O=C1NCN(c2ccccc2)C12CCN(CCCC(c1ccc(F)cc1)c1ccc(F)cc1)CC2 [fluspirilene] | 0.39 | -2.06 | -3.28 | -5.63 | 10.3%
29 | CC(=O)NC1N=C(c2ccccc2)c2ccccc2NC1=O (stereo not given) | 0.39 | 1.87 | -0.74 | 0.99 | -0.69%
30 | CC[C@H](C)[C@H](N)C(=O)O [isoleucine] | -1.51 | -4.12 | -0.12 | 0.05 | 1.97%
31 | CCCCCCCCCCCCCCCCOc1nc2ccc(C)cc2c(=O)o1 [cetilistat] | 2.2 | 1.36 | -0.06 | 0.62 | 0.91%
32 | COc1cc2c(c(OC)c1OC)-c1c(cc3c(c1OC)OCO3)CC(C)C(C)C2 (stereo not given) [schisandrin-B] | -1.41 | -0.34 | -0.03 | -1.73 | -1.42%
33 | Cc1coc2c1C(=O)C(=O)c1c-2ccc2c(C)cccc12 [tanshinone-I] | 1.07 | -0.7 | 0.25 | -2.81 | -1.34%
34 | O=C(N[C@@H](Cc1c[nH]c2ccccc12)C(=O)O)c1ccc(Cl)cc1 [benzotript] | 1.07 | 1.9 | 2.83 | 2.01 | 3.35%
35 | COc1cc(NS(C)(=O)=O)ccc1Nc1c2ccccc2nc2ccccc12 [amsacrine] | -2.31 | 1.72 | -0.21 | -6.01 | -5.76%
36 | CCn1c2ccccc2c2cc(CNC)ccc21 | 4.22 | 4.54 | -0.29 | -0.75 | -3.22%
37 | Cc1ccccc1/N=N/c1ccc(/N=N/c2c(O)ccc3ccccc23)c(C)c1 [sudan-IV] | 8.71 | -0.01 | -4.36 | -0.99 | -2.29%
38 | O=S(=O)(N[C@H]1CC[C@@](c2cc(F)ccc2F)(S(=O)(=O)c2ccc(Cl)cc2)CC1)C(F)(F)F | 2.61 | 4.08 | -0.09 | -2.63 | -2.01%
